Assay outcomes as filed in PubChem BioAssay.
Only some compounds are listed: those with a hit (about 22% of all), similar ones and a draw of the others.
CYP2C19 act: activators of human cytochrome P450 2C19; P33261; recombinant CYP2C19, luciferin-H EGE luminescence; stronger effect = higher value; 0 = fully inhibited enzyme, 1 = untreated enzyme; activation factor at 5 µM; 96,000 tested, under 10 active;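 active means activation factor of at least 2 at 5 µM in the primary screen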
CYP2C9 inhib: human CYP2C9 inhibition | CYP2C9 Supersomes, luciferin-H conversion, luminescence | inhibition, % at 5 µM | P11712 | hit rate 20% among 96,000 | AID 777;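 active means blocking of liver enzyme CYP2C9 beyond about 50% at 5 µM, limit read from the data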
Target sequence (P11712 whole entry, looked up): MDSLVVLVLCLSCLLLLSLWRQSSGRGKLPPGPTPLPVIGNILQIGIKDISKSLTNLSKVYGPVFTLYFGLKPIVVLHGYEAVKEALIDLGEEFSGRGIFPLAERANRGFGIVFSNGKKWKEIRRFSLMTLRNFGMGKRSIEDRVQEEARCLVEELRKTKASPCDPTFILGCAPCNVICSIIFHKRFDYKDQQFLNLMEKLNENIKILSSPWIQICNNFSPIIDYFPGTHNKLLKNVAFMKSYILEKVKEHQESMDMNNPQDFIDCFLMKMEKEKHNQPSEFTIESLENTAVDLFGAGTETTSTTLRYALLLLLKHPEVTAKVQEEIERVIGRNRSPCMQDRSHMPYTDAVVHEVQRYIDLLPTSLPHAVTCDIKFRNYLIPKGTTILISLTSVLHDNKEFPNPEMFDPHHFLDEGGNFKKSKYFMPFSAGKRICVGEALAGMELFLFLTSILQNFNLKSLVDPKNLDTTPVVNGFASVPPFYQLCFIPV
CYP2C19 inh: inhibitors of human CYP2C19; CYP2C19 Supersomes, luciferin-H EGE luminescence, 30 min; inhibition, % at 5 µM; hit rate 21% among 96,000;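 active means CYP2C19 inhibition above a set limit at 5 µM in the primary screen, cut at about 50% in these data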
Measles CPE: protection of cells from measles virus. Measles virus-infected cells, CPE protection, absorbance. AID 841. hit rate 1.5% among 140,000. protection (pct of control), % at 4 µM; in the data active means protection mostly above about 24%, no sharp cut-off; inactive means mostly below about 26%
CYP2C9 activ: CYP2C9 (human) activation. P11712. AID 1024. recombinant CYP2C9, luciferin-H conversion, luminescence; stronger effect = higher value; factor 1 = untreated enzyme, 0 = blocked. hit rate 1.4% among 96,000. activation factor at 5 µM;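 active means activation factor of 2 or more for CYP2C9 at a 5 µM dose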
Hits are given with their value; – = inactive; · = no result given.

SMILES	CYP2C19 act	CYP2C9 inhib	CYP2C19 inh	Measles CPE	CYP2C9 activ
CCC(C)c1ccccc1OCCn1ccnc1 (centres undefined)	·	·	·	–	·
CCOC(=O)N1CCN(C(=O)c2ccc3c(c2)sc2nc(-c4ccc(OC)cc4)cn23)CC1	–	–	–	63.4	–
Cc1ccc2nc(SC(C)C(=O)N3CCCC3)[nH]c2c1 (centres undefined)	·	·	·	–	·
O=C(c1ccco1)N1CCN=C1SCc1ccccc1Cl	–	–	–	–	2.6
Cc1ccc2nsnc2c1N(S(C)(=O)=O)S(C)(=O)=O	–	–	63	–	–
CCCSc1nc(C)nc2c1c(=O)n(C)c(=O)n2C	–	–	–	–	–
COc1ccc(S(=O)(=O)NC(C)C(=O)Nc2ccccc2F)cc1 (centres undefined)	–	–	–	–	–
O=C(CCNc1ccc(Cl)c(C(F)(F)F)c1)c1ccco1	–	–	76	–	–
C=CCn1c(SCC(N)=O)nnc1-c1cc(Br)ccc1O	–	–	87	–	–
O=C(CSc1c[nH]c2ccccc12)NCC1CCCO1 (centres undefined)	–	–	54	–	–
O=C1c2ccc3c4c(ccc(c24)C(=O)N1NC(=O)C(F)(F)F)CC3	–	–	–	–	–
O=C1CCCC2=C1C(c1ccccc1)C1C(=O)c3ccccc3C1=N2 (centres undefined)	·	·	·	–	·
CCN(CC)S(=O)(=O)c1ccc(NC(=O)C2CCCO2)cc1 (centres undefined)	–	–	–	–	–
CN1C(=S)N(c2ccccc2)C(=O)/C1=C/c1cccs1	·	·	·	–	·
Cc1cc(NC(=O)Cn2nc(C(F)(F)F)c3c2CCC3)n(-c2ccccc2)n1	–	61.7	80.0	–	–
CCn1cnc2sc(C)c(C)c2c1=O	–	–	–	–	–
Cc1nnc(NC(=O)CSC2CCCCC2)s1	–	–	–	–	–
O=C(CSCc1cnn(-c2ccccc2)c1-n1cccc1)NCC1CCCO1 (centres undefined)	–	79	80	–	–
O=C(Nc1nc(-c2ccc(Oc3ccccc3)cc2)cs1)C1=COCCO1	·	·	·	–	·
CCCCn1c(=O)n(C)c(=O)c2c(C(F)(F)F)cc(-c3ccncc3)nc21	–	–	73	–	–
O=C(Nc1ccccc1C(=O)N1CCN(Cc2ccccc2)CC1)c1ccccn1	–	67.2	85.1	–	–
COc1cc(/C=C(/C#N)c2ccccc2)ccc1Oc1ccc([N+](=O)[O-])cn1	–	59	–	–	–
c1ccc(-c2nn3c(Cn4cnc5ccccc54)nnc3s2)cc1	–	–	78.8	–	–
O=[N+]([O-])c1ccc(CCNc2cccc3ccccc23)c([N+](=O)[O-])c1	·	·	·	–	·
COc1cccc(C(=O)NCC(=O)N/N=C/c2ccc(OC(=O)c3cccs3)c(OC)c2)c1	·	·	·	–	·
SMILES	CYP2C19 act	CYP2C9 inhib	CYP2C19 inh	Measles CPE	CYP2C9 activ
O=S(=O)(c1cnc[nH]1)N1CCN(c2ccc(Cl)cc2)CC1	–	80.6	96.3	–	–
COc1ccc(Nc2sc(C(=O)c3ccc(Cl)cc3)c(N)c2C(=O)Nc2ccccc2OC)cc1	–	76	–	–	–
Cc1ccc(S(=O)(=O)/N=C(/Nc2c(C)n(C)n(-c3ccccc3)c2=O)c2ccccc2)cc1	·	·	·	–	·
CCOc1ccccc1OCCn1nnc2ccccc21	–	–	83.2	–	–
COC(=O)c1cc(COc2ccc3ccc(=O)oc3c2)c(C)o1	–	–	–	–	–
COc1ccc2c(c1)nc(SCC(=O)c1cccs1)n2C	–	–	51	–	–
Cc1cc(-c2c(C)[nH]n(-c3ccc(Cl)cc3)c2=O)n(-c2ccc(Cl)cc2)n1	–	60.2	–	–	–
CC(C)n1cc(/C=C(\C#N)S(=O)(=O)c2ccccc2)c2ccccc21	–	69.6	–	–	–
Cc1ccc(CCNC(=O)C2CCCN(S(=O)(=O)c3cccc4nsnc34)C2)cc1 (centres undefined)	–	–	–	–	–
CCOC(=O)C(C)On1c(-c2cccc(Cl)c2)nc2ccc([N+](=O)[O-])cc21 (centres undefined)	–	89	88	–	–
Cc1ccc(Nc2nnc(C3C(=O)N(C)C4(C)CC3c3cc(Br)ccc3O4)s2)cc1 (centres undefined)	·	·	·	–	·
COc1cc(CNn2c(C)n[nH]c2=S)cc(Br)c1OCc1ccc(F)cc1	·	·	·	–	·
Cc1ccccc1CS(=O)(=O)c1nnc([C@H](CC(C)C)NC(=O)OC(C)(C)C)o1	–	76	–	–	–
O=C(OCCN1CCN(c2ncc(C(F)(F)F)cc2Cl)CC1)c1ccc(Cl)cc1	–	67	–	–	–
CCC(CC)C(=O)Nc1nc(-c2ccc3c(c2)CCN3C(=O)C2CC2)c(C)s1	–	80.8	–	–	–
O=C1C(=O)N(CCCN2CCOCC2)C(c2cccs2)/C1=C(/O)c1ccc2c(c1)OCO2 (centres undefined)	·	·	·	–	·
